# Results from PubChem BioAssay (NCI).
# Compounds without any hit were thinned out: in the full panel of roughly 83,000, 20% have a hit.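 Note: values are percent growth. 100 is the growth of untreated cells, values between 100 and 0 indicate rising inhibition; between -100 and 0 indicates cell death.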 Calls of active or inactive are those of the source.
# Test system: SNB-75 CNS
# Assay: NCI-60 one-dose screen, 48 h (100 = growth as untreated, 0 = no growth, -100 = all killed)
# Details: 10 µM
# Protocol: Growth inhibition of the SNB-75 human tumor cell line is measured as a screen for anti-cancer activity. Cells are grown in 96 well plates and exposed to the test compound for 48 hours. Compounds are tested at a single concentration, which is 10^-5 M for most compounds. The reported endpoint is percent growth (GI% or GIPRCNT), where numbers from 0 - 100% represent growth inhibition, and numbers from -100% - 0 represent cell death. For example, a value of 40 represents 60% growth inhibition. A value of 0 means no net growth occurred over the course of the experiment. A value of -40 indicates 40% of cells at the beginning of the experiment died by the end of the experiment. A value of -100 means all cells are dead at the end of the experiment.
# NCI-60 Human Tumor Cell Lines Screen was performed using the standard one-dose NCI protocol, which is described in more detail at https://dtp.cancer.gov/discovery_development/nci-60/default.htm.
# Compounds with GIPRCNT values below 10 were considered active. Activity score was based on GIPRCNT using the following formula: […]
# Score is 0 for GIPRCNT values of 100 or above, 50 for GIPRCNT values of 0, and 100 for GIPRCNT values of -100.
row,Structure (SMILES),growth
1,COc1ccccc1NC(=O)C1=C(C)NC(C)=C(C(=O)Nc2ccccc2OC)C1c1cccc([N+](=O)[O-])c1,74.2% (inactive)
2,O=C(O)c1cccc([N+](=O)[O-])c1O,96.1% (inactive)
3,CN(C)CCN(Cc1ccccc1)c1ccccc1,108% (inactive)
4,c1csc(-c2cc(-c3cc(-c4cccs4)[nH]n3)n[nH]2)c1,128% (inactive)
5,CCOc1ccc(I)cc1,91.4% (inactive)
6,C=CCNc1ccccc1,82.7% (inactive)
7,O=C1OC(=O)C2C1C1(Cl)C(Cl)=C(Cl)C2(Cl)C2C(=O)OC(=O)C21 (stereo not given),89.1% (inactive)
8,O=C(N/N=C/c1ccccc1O)Nc1nn[nH]n1,85.7% (inactive)
9,CN(C)C(=O)Oc1cccc([N+](C)(C)C)c1,85.1% (inactive)
10,CCOC(=O)C1=C(C)NC(=O)NC1c1cccs1 (stereo not given),103% (inactive)
11,CC1(C)/C(=C\CO)C2CCC1C2 (stereo not given),93.2% (inactive)
12,O=C(O)C(Cc1ccccc1)C(=O)O,95.9% (inactive)
13,CN(C)c1ccc2nc3ccc(=N)cc-3sc2c1,22.3% (inactive)
14,CC(C)=NNC(N)=S,93.5% (inactive)
15,CCN(CC)C(=O)/C=C(/C)c1ccccc1,93.2% (inactive)
16,Cc1cc2nc(CC(=O)c3ccccc3)c(=O)[nH]c2cc1C,117% (inactive)
17,CCOC(=O)/C(C#N)=C/c1cccc(C)c1,80.8% (inactive)
18,COc1cc2c3c(n(C)c(=O)c2cc1OC)-c1cc2c(cc1C3=O)OCO2,10.5% (inactive)
19,O=C1OC[C@H]2[C@H](c3ccc(O)c(O)c3)c3cc(O)c(O)cc3C[C@H]12,116% (inactive)
20,N#Cc1c(N)sc(=S)c2c1CCCC2,104% (inactive)

row,Structure (SMILES),growth
1,NC(=O)c1ccc(N=C(N)N=C(N)N)cc1,91.2% (inactive)
2,Cc1ccc(C(=O)c2ccccc2)c(C)c1,84.4% (inactive)
3,COc1ccccc1C1OC2=Nc3cc(C)c(C)cc3NC2C1=O (stereo not given),-13.2% (active)
4,Cc1cc(C)c(CC(=O)O)c(C)c1,93.2% (inactive)
5,CC(C)(C)n1nc(C2CC2)c(Br)c1NC(=O)c1ccccc1F,78.4% (inactive)
6,Nc1ccc(N=Nc2ccc(O)cc2)c(N)n1,82.5% (inactive)
7,O=C(Nc1cccc(NC(=O)Nc2cc(C(F)(F)F)ccc2Cl)c1)Nc1cc(C(F)(F)F)ccc1Cl,16.1% (inactive)
8,c1ccc(CN2COc3c(ccc4c3OCN(Cc3ccccc3)C4)C2)cc1,43.7% (inactive)
9,CCOC(=O)Nc1cc2c(c(N)n1)N=C(c1ccccc1)CO2,33.5% (inactive)
10,O=[N+]([O-])c1ccccc1S(=O)c1ccccc1[N+](=O)[O-],83.1% (inactive)
11,CSC(=N\N=C\c1ccc(N(C)C)cc1)/N=C/N(C)C,102% (inactive)
12,O=C1C[C@H](c2ccccc2)[C@H](c2ccccc2)C1,91.8% (inactive)
13,CCOC(=O)C1=C(Nc2ccc(Br)cc2)C(=O)N(CC)C1,94.7% (inactive)
14,CC(=O)/C(Cc1ccccc1)=N/O,89.2% (inactive)
15,O=c1cc2oc3cc(O)c(O)cc3c(-c3ccccc3O)c-2cc1O,62.9% (inactive)
16,CC(=O)Oc1ccc(Br)cc1C(=O)O,101% (inactive)
17,CCOC(=O)c1ccc(NC(=S)P(=O)(c2ccccc2)c2ccccc2)cc1,101% (inactive)
18,Cc1cc(/C=C/c2ccc3cc(N(C)C)ccc3[n+]2C)c(C)n1-c1ccccc1,-1.13% (active)
19,CCOC(=O)CCCS(C)(=O)=O,86.2% (inactive)
20,O=C(CS)Nc1ccc2ccccc2c1,112% (inactive)
